In PubChem BioAssay AID1571 (National Center for Advancing Translational Sciences (NCATS), 2009) one finds Potency and total fluorescence change, positive = fluorescent data, which are given here for 40 compounds.

“And” between values parts separate entries of the source, which are not always exact repeats. Identical values can stand only once. Results filed as inconclusive are left out. Entries that show only a call come without a potency. The source made the active and inactive calls. Calls come from the whole dose curve; as a rule, active = well fitted curve in the direction sought with a large enough effect; inconclusive = small, poorly fitted or top-dose-only effect, or effect the other way; inactive = flat fitted curve, though single readings scatter.

This assay in a line: Total Fluorescence Confirmation Counterscreen for Inhibitors of the Interaction of Thyroid Hormone Receptor and Steroid Receptor Coregulator 2, Fluorescein Fluoroprobe. Particulars: TRbeta/SRC2-fluorescein mix, total fluorescence interference; series mostly up to 92.2 µM. The text has this: NIH Molecular Libraries Probe Production Network [MLPCN] NIH Chemical Genomics Center [NCGC] MLPCN Grant: DK058080 Assay Provider: R. Kip Guy, St. Jude Children's Research Hospital NCGC Assay Overview: Thyroid receptor (TR) regulates many homeostatic processes including basal metabolism, cardiovascular function, body weight, and lipid trafficking. TR modulators are potential therapeutics for obesity and hyperlipidemias but current thyroid analogs have undesirable side effects, particularly cardiac stimulation. To identify inhibitors that specifically prevent the interaction of TR with the steroid receptor coregulator 2 (SRC2), a fluorescence polarization assay was screened (Arnold et al., 2006). This assay detects interaction of the ligand-binding domain of human TRbeta with a fluorescein labeled SRC2 peptide, corresponding to a 20 amino acid region of the nuclear receptor interaction domain. Total fluorescence (555 nm excitation and 632 nm emission) was measured to identify potential fluorescent and light absorbing compounds. Such compounds may be artifacts that interfere with the fluorescence polarization assay. This assay is a confirmation assay for AID 1479. Arnold, L. A.; Estebanez-Perpina, E.; Togashi, M.; Shelat, A.; Ocasio, C. A.; McReynolds, A. C.; Nguyen, P.; Baxter, J. D.; Fletterick, R. J.; Webb, P.; Guy, R. K. A high-throughput screening method to identify small molecule inhibitors of thyroid hormone receptor coactivator binding. Sci STKE 2006, p 13.
NCGC Assay Protocol Summary: For screening, 5 uL/well 0.6 uM TRbeta and 20 nM SRC2 Fluorescein in protein buffer (20mM Tris hydrochloride, 100mM NaCl, 10% glycerol, 1mM EDTA, 0.01% NP-40, 1mM DTT, 1uM T3 and 5% DMSO) was dispensed into black solid 1536-well plates (Grenier) using a solenoid-based dispenser. Following transfer of 23 nL compound or DMSO vehicle by a pin tool, the plates were centrifuged 15 s at 1000 RPM and incubated 5 hr at ambient temperature. The plates were read by an Envision (Perkin Elmer) to detect fluorescence polarization of SRC2 Fluorescein (480 nm excitation and 535 nm emission). Data were normalized to unbound (all components except TRbeta) and bound SRC2 Fluorescein controls. Total fluorescence (TF) was calculated as follows: TF = S + 2P where S and P are fluorescence readings in the parallel and perpendicular channels, respectively. In this assay, we provide % activity data for each concentration as well as potencies for the active compounds.
`O=C(/C=C/c1ccco1)NC(=S)Nc1cc(C(F)(F)F)ccc1N1CCOCC1`: the Potency result is “inactive”.
As for `O=C1CNC(=S)N1c1nc(-c2ccccc2)cs1`, the total fluorescence change, positive = fluorescent is 7.24% [at 0.0112 µM] (inactive).
As to `COn1c2c(c3c4nonc4ccc31)CCCC2`, the Potency result was “inactive”.
In the case of `COc1ccc(C(=O)Oc2ccc(C(c3c(C)[nH][nH]c3=O)c3c(C)[nH][nH]c3=O)cc2OC)cc1`, the Potency result was “inactive”.
`CN(CCO)c1nc(N)c2c(N)nc3c(c2c1C#N)CC(=O)N3C1CCCC1`: the total fluorescence change, positive = fluorescent was 13.6% [at 11.6 µM] (inactive).
Turning to `CCN(C(=O)C1CCCN(c2ncnc3onc(-c4ccc(F)cc4)c23)C1)c1ccccc1` (stereo not given), the Potency result is “inactive”.
Turning to `COc1ccc(-c2nc(CS(=O)CC(=O)NCc3ccccn3)c(C)o2)cc1` (stereo not given), the Potency was 39.8 µM [fluorescent] (active).
As for `CN1N=C(C(C)(C)C)CC1=O`, the Potency entry was “inactive”.
In the case of `COc1cc(C(c2c(C)[nH][nH]c2=O)c2c(C)[nH][nH]c2=O)ccc1OC(=O)c1cccc(C)c1`, the Potency entry is “inactive”.
On to `COc1ccc(C(=O)/C=C/Nc2ccc(S(=O)(=O)Nc3ncccn3)cc2)cc1`, for which the total fluorescence change, positive = fluorescent was 8.87% [at 0.0112 µM] (inactive).
As to `CCCc1nc2c(=O)n(C)c(=O)nc-2n(C)n1`, the Potency result was “inactive”.
For the compound `O=C(O)C1C2C=CC(O2)C1C(=O)Nc1ccc(S(=O)(=O)N2CCc3ccccc32)cc1` (stereo not given), the total fluorescence change, positive = fluorescent is 3.65% [at 11.6 µM] (inactive).
Consider `Cc1ccc2c(CC(=O)Nc3c(C(=O)c4ccc(F)cc4)oc4ccccc34)coc2c1C`, for which the Potency result was “inactive”.
For the compound `CCOC(=O)c1cnc2nc(NCc3ccc(OC)c(OC)c3)[nH]n2c1=O`, the Potency result was “inactive”.
Regarding `Cc1ccccc1Nc1cc2ccccc2c(=O)[nH]1`, the Potency was 25.1 µM [fluorescent] (active) and 44.7 µM [fluorescent] (active).
On the same count and under the same terms, the same measure for `CCSc1ncc(Cl)c(C(=O)Nc2nc3ccc(OC)cc3s2)n1`: “inactive”; for `CC1=NN(c2ccc(F)cc2)C(=O)C1C(c1cccc(O)c1)c1c(C)[nH]n(-c2ccc(F)cc2)c1=O` (stereo not given): “inactive”; for `Cc1[nH][nH]c(=O)c1C(c1ccc(-c2ccccc2C(=O)O)o1)c1c(C)[nH][nH]c1=O`: “inactive”.
Same read-out and setting: the value for `Cc1nc2c3cc(F)ccc3n(Cc3ccccc3F)c2s1` was “inactive”; that for `Cc1ccc(OC(=S)Nc2ccc(O)cc2)cc1` was “inactive”; that for `CN1CCc2ccc3c4c2[C@]1(C)Cc1cccc(c1-4)OCO3` was 100 µM [fluorescent] (active).
Regarding `CS(=O)(=O)c1ccc(C(=O)OCC(=O)NC(=O)C2CCCCC2)cc1[N+](=O)[O-]`, the total fluorescence change, positive = fluorescent was 3.5% [at 0.0112 µM] (inactive).
For the compound `CCOc1cc(N2CCOCC2)c(OCC)cc1NC(C)C(=O)N1CCN(CC)CC1` (stereo not given), the total fluorescence change, positive = fluorescent was 10.4% [at 11.6 µM] (inactive).
Take `O=C1CCCC(O)=C1N=Nc1cccc(S(=O)(=O)N2CCOCC2)c1`: the Potency result is “inactive”.
Still for that read-out and setting: the same measure for `Cn1c(-c2ccc(=O)[nH]c2)nc2ccccc21`: “inactive”; for `CCCCOc1ccc(C(=O)CCN2CCOCC2)cc1`: “inactive”.
For `O=C(NNc1cc(N2CCOCC2)nc(N2CCOCC2)n1)c1ccc([N+](=O)[O-])cc1`, the total fluorescence change, positive = fluorescent is 19.9% [at 11.6 µM] (inactive).
As for `Cc1cc(C)cc(OCC(=O)NCCc2nc3ccccc3[nH]2)c1`, the Potency entry is “inactive”.
Still for that read-out and setting: the value for `Nc1c(C(=O)NCc2ccco2)c2nc3ccccc3nc2n1CCc1ccccc1` was “inactive”.
Same read-out and setting: the value for `Cc1nc2ccccc2n2c(O)c(CC(=O)O)cc12` was 12.6 µM [fluorescent] (active).
Turning to `COC(=O)/C(=C/Nc1ccc(O)cc1)[N+](=O)[O-]`, the total fluorescence change, positive = fluorescent is 0.349% [at 5.76 µM] (inactive).
Turning to `CCN(CC)S(=O)(=O)c1cccc(N=NC2=C(O)CCCC2=O)c1`, the total fluorescence change, positive = fluorescent is 7.56% [at 0.0112 µM] (inactive).
In the case of `COc1cc(C(c2c(C)[nH][nH]c2=O)c2c(C)[nH][nH]c2=O)ccc1OC(=O)c1ccccc1OC`, the Potency result was “inactive”.
For the compound `Cc1ccc(-c2nc(S(=O)(=O)c3ccc(F)cc3)c(SCC(=O)NCC3CCCO3)o2)cc1` (stereo not given), the Potency entry is “inactive”.
For `Cn1cc[nH]c1=S`, the Potency result is “inactive”.
As to `C/C(=C\C(=O)c1ccccc1)Nc1ccc(O)cc1`, the total fluorescence change, positive = fluorescent was 10.3% [at 11.6 µM] (inactive).
As to `CC1=NN(Cc2ccccc2)C(=O)C1`, the Potency result was “inactive”.
For the compound `O=c1[nH]c(Nc2ccccc2)cc2ccccc12`, the Potency was 35.5 µM [fluorescent] (active).
Turning to `O=C(O)/C=C/C(=O)Nc1ccc(OC(F)(F)F)cc1Br`, the total fluorescence change, positive = fluorescent is 17.7% [at 0.0112 µM] (inactive).
In the case of `Nc1cnccc1C(=O)O`, the Potency entry was “inactive”.
